High-throughput results as filed in PubChem BioAssay.
MCF10A rereplic: DNA re-replication induction in MCF 10a cells; MCF 10A DNA re-replication, Hoechst nuclear intensity, 48 h; Potency, µM (highest dose often 46.1 µM), actives largely listed as activators; 350,000 tested, 2.9% active; note: nearly all actives have a fitted effect of over 50% in size
KB-3-1 tox: KB-3-1 parental cell cytotoxicity; KB-3-1 viability, CellTiter-Glo ATP luminescence, 72 h; Potency, µM (series often up to 46.1 µM), actives largely listed as cytotoxic; AID 1347075; 400,000 tested, 1.4% active; note: nearly all actives have a fitted effect of over 60% in size
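Parental KB-3-1 viability, qHTS format: 72 h compound exposure, 37 °C; CellTiter-Glo; media-only wells and DMSO plates as controls; concentration-effect fits on corrected data.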
ASM inhibitor: human S-ASM enzyme inhibition; placental ASM, HMU-PC fluorogenic substrate, 60 min; Potency, µM (titrated, usually from 57.5 µM), usual class: inhibitors; 340,000 tested, 0.006% active; AID 504937
Target sequence (P17405 47-631 limits assumed): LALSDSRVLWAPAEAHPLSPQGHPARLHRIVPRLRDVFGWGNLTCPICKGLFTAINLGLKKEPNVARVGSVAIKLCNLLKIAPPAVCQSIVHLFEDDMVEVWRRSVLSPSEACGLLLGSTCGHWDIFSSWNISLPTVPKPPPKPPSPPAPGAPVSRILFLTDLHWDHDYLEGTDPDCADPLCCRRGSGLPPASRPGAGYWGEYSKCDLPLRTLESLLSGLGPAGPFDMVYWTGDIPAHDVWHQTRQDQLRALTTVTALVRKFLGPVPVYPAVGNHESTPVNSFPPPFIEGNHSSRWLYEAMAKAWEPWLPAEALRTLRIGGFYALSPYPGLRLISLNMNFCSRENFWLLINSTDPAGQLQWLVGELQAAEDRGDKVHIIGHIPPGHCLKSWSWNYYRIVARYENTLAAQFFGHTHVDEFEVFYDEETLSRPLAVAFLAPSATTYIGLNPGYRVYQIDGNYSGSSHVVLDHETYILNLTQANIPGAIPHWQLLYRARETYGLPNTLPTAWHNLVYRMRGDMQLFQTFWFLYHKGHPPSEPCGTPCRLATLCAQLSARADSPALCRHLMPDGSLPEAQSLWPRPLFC
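Human placenta-derived ASM enzyme was preincubated with compound for 10 minutes at room temperature, then given fluorogenic substrate HMU-PC0 (9 uM final) for 60 minutes at 37 °C; a pH 10 stop preceded fluorescence reading at Ex 386/Em 447 nm.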
SW480 rerep: DNA re-replication induction in SW480 cells. Potency, µM (top dose mostly 46.1 µM), most hits filed as activators. AID 624297. SW480 DNA re-replication, Hoechst DNA content imaging, 48 h. 340,000 tested, 1.8% active; note: nearly all actives have a fitted effect of over 55% in size
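Compounds, transferred as 23 nL by pin tool, were incubated with cells for 48 hr; DNA content per nucleus was then quantified by Hoechst staining and fluorescence plate imaging.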
KB-V1 MDR tox: KB-V1 MDR subline cytotoxicity; KB-V1 MDR cells viability, CellTiter-Glo, 72 h; Potency, µM (titrated, usually from 46.1 µM), most hits filed as cytotoxic; 400,000 tested, 3.4% active; AID 1347076; note: nearly all actives have a fitted effect of over 60% in size
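Following 72 h at 37 degrees C with compound, KB-V1 cell viability was read by CellTiter-Glo luminescence, medium being phenol-red-free DMEM plus 10% FBS; concentration-response parameters came from normalized, curve-fitted qHTS data.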
Giardia kill: Giardia lamblia killing. Giardia lamblia trophozoite viability. activity change, % at 7.66 µM, hits read low. 340,000 tested, 0.15% active. AID 540267; in the data active = activity change below about -80%; inconclusive = between about -30% and that limit;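 note: parasites exposed to compound for two days anaerobically before the ATP read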
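Compounds were tested on trophozoites seeded at 100 cells/well and held 48 hrs at 37 deg C anaerobically. An ATP-based luminescent kit measured the remaining live cells.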
Hits are given with their value; – = inactive; ? = inconclusive; · = not tested or not shown; [ ] = remark or other dose. This is a sample that favours compounds with a hit; in the whole collection about 6.9% have one here. Unless noted, calls come from the whole dose curve; as a rule, active = well fitted curve in the direction sought with a large enough effect; inconclusive = small, poorly fitted or top-dose-only effect, or another doubt; inactive = no such curve, though single readings can be large; an effect the other way counts as inactive or inconclusive.

SMILES	MCF10A rereplic	KB-3-1 tox	ASM inhibitor	SW480 rerep	KB-V1 MDR tox	Giardia kill
COC(=O)[C@]12CCCCC=C1N(Cc1cccc3ccccc13)C(=O)[C@H](CC(=O)NCc1cccc3ccccc13)C2	·	–	·	·	–	·
CSc1ccc(CCNC(=O)CN2C(=O)COc3ccc(S(=O)(=O)N4CCCC4)cc32)cc1	·	–	·	·	–	·
Cc1nc(N/N=C/c2ccccn2)sc1C	?	25.9µM	–	20.6µM	?	–
O=C(NCCc1ccccc1)c1cccc2c1C(=O)N(C1CCCCC1)C2	–	–	–	–	–	–
Cc1ccc(C(=O)Nc2ccc3c(c2)OCCO3)o1	–	–	–	–	20.6µM	?
CCc1cc2c(N=Nc3c(O)[nH]c4ccccc34)ncnc2s1	?	?	–	–	6.5µM	–
CN(Cc1cccs1)C(=O)COc1cccc2c1OC(C)(C)C2	–	–	–	–	18.4µM	–
Cc1oc(-c2cccc(Cl)c2)nc1CN1CCC(C(=O)NC2CC2)CC1	–	–	–	–	–	–
Cc1ccc(-c2nc3scc(CCNS(=O)(=O)c4ccc(Oc5ccccc5)cc4)n3n2)cc1	·	·	·	·	·	–
NC(=O)C1(N2CCCCC2)CCN(CC(=O)Nc2ccc(Oc3ccccc3)cc2)CC1	–	?	–	–	13µM	–
Cc1c(-c2ccccc2)c(=O)oc2c(CN3CCOCC3)c(O)ccc12	·	–	·	·	–	·
Cc1cc(NC(=O)CSc2nnc(-c3ccccc3)c(-c3ccccc3)n2)no1	12µM	7.3µM	–	3.7µM	5.2µM	–
CCN(CCNC(=O)C1CCN(Cc2nc(-c3cccc(Cl)c3)oc2C)CC1)c1ccccc1	?	?	–	?	2.6µM	–
COc1cc2c(cc1OC)C(=O)N1[C@H]3c4ccccc4OC[C@@H]3[C@H](c3ccccc3)[C@]1(C)C(=O)N2	–	–	–	?	?	–
COC(=O)[C@@]12C[C@@H](CC(=O)NCc3ccccc3)C(=O)N(Cc3ccc4c(c3)OCO4)C1=CCC(C)(C)C2	·	?	·	·	21µM	·
Cc1ccccc1-c1nc(CN2CCCC2c2ccc(F)cc2)c(C)o1 (configuration not stated)	15µM	–	–	–	–	–
CN1CCN(C(=O)CCN2C(=O)/C(=C/c3ccc(F)cc3)SC2=S)CC1	?	21µM	–	–	–	–
Cc1cccc2cc(C#N)c(NCCNS(=O)(=O)c3ccc4c(c3)OCCO4)nc12	?	–	–	16µM	23µM	–
CCc1ccc(OCCCC(=O)Nc2cccc(C(=O)O)c2)cc1	–	–	–	23µM	–	–
O=C(OCc1ccccc1Cl)c1ccc(-c2nnn(Cc3ccccc3)n2)cc1	·	–	·	·	–	·
O=C(NCc1ccccc1)[C@]1(C(F)(F)F)C[C@H](CCc2ccccc2)CCCO1	1.84µM	–	–	–	–	?
CS(=O)(=O)C1=NSC2=NC(=O)/C(=C\c3ccc(-c4ccccc4)o3)C(=N)N21	–	·	·	–	·	·
Cc1ccc(OC(=O)c2snnc2C)cc1C	·	–	·	·	–	·
Cn1c(=O)c2ccccc2n2c(CCl)nnc12	?	?	–[11.5 µM]	16.4µM	?	–
O=C(CSc1ncn(-c2ccccc2)n1)Nc1nc(-c2ccccc2)cs1	–	–	–	–	–	–
SMILES	MCF10A rereplic	KB-3-1 tox	ASM inhibitor	SW480 rerep	KB-V1 MDR tox	Giardia kill
CC(=O)NC(c1ccco1)c1cc(Cl)c2cccnc2c1O (configuration not stated)	·	–	·	·	–	·
Cc1ccc(CN(Cc2cc3cc(C)ccc3[nH]c2=O)Cc2nnnn2Cc2ccccc2)cc1	·	?	·	·	–	–
Fc1ccc(C2CC(c3cccs3)=NN2c2ccccc2)cc1 (configuration not stated)	3.55µM	–	–	?	–	–
CCOc1ccc(C(=O)N2CCC(C(=O)c3ccc4c(c3)OCCO4)CC2)cc1	–	–	–	–	4.11µM	–
N=C1/C(=C/c2cccn2CCOc2ccccc2)C(=O)N=C2SC=C(c3ccccc3)N12	1.3µM	?	–	18µM	3.7µM	–
COC(=O)c1ccc(CNCC(=O)Nc2ccc(C(=O)OC)cc2)cc1	16µM	–	–	–	–	–
Cc1cccc(N2CCN(CCNC(=O)C3COc4ccccc4C3)CC2)c1C (configuration not stated)	·	–	·	·	–	·
COc1ccc(CN(Cc2ccccc2)C(C)=O)cc1COc1ccc(NC(C)=O)cc1	·	·	·	·	·	–
O=S(=O)(c1ccccc1C(F)(F)F)N1CCN(c2nc(-c3ccccc3)nc3ccccc23)CC1	·	?	·	·	–	–
Cc1ccc(OCCCCN2CCc3ccccc3C2)cc1	15µM	?	–	–	–	–
COc1cc(OC)c(NC(=O)C(C)n2nc(-c3ccc(C)cc3)c3c(c2=O)CCCC3)cc1Cl (configuration not stated)	·	–	·	·	?	·
Cc1ccc(NC(=O)Cn2sc3nc(C)cc(C)c3c2=O)c(Cl)c1	4.61µM	–	–	?	–	–
CCCCC(CC)CNC(=O)CCCc1nnc2n(CCC)c(=O)c3sccc3n12 (configuration not stated)	·	–	·	·	–	·
Cc1ccc(S(=O)(=O)N(C)c2ccc(C(=O)NCC(c3ccco3)N(C)C)cc2)cc1 (configuration not stated)	9.2µM	–	–	–	–	–
COCCCNCCCOc1ccc(C(C)(C)c2ccccc2)cc1	–	–	–	?	?	–
Cc1ccc(F)cc1CNC(=O)C1CCC(=O)N(CC2CCCCC2)C1 (configuration not stated)	–	–	–	–	–	–
COc1ccc2c(c1)-c1c(ssc1=S)C(C)(C)N2S(=O)(=O)c1ccc(C)cc1	5.17µM	?	–	7.31µM	5.8µM	–
Cc1ccc(NC(=O)[C@@H](C)NC(=O)[C@@H]2Cc3ccccc3CN2)cc1	–	–	–	–	–	–
CCOc1ccc(C(c2c(NC(=O)c3ccccc3)sc(C)c2C)N2CCN(CCO)CC2)cc1 (configuration not stated)	?	?	–	3.7µM	?	–
O=C1C=CC(=O)N1c1ccc2c(c1)C(NC(=O)C(F)(F)F)c1ccccc1-2 (configuration not stated)	?	·	–	8.2µM	·	–
CN1CCC(N(C)C(=O)/C=C/c2cn(-c3ccccc3)nc2-c2cccs2)CC1	?	–	–	–	21µM	–
COc1ccc(C(=O)NCCNc2nc3ccc(C)cc3cc2C#N)cc1	21µM	–	–	?	–	–
CCCCCCCCN1C(=O)[C@H](CC(=O)NCc2cccc(C(F)(F)F)c2)C[C@@]2(C(=O)OC)CCCCC=C12	·	?	·	·	16µM	·
CC(=O)Nc1nc(-c2ccc3c(c2)CC(C)N3C(=O)C2CC2)c(C)s1 (configuration not stated)	–	–	–	?	–	–
Cc1ccc(S(=O)(=O)c2nc(Nc3ccccc3N3CCOCC3)sc2Cl)cc1	–	–	–	–	10µM	–
O=C(O)c1cccc(-c2ccc(/C=C3/SC(=Nc4ccccc4)N(Cc4cccnc4)C3=O)o2)c1	–	–	–	–	–	–
Cc1ccc(-n2c(-c3ccccc3)nsc2=NC#N)cc1	·	–	·	·	–	–
